Source: PubChem
In the library only some 7.2% were active in any assay of this set; here they are far more common.
Sm TGR block = inhibitors of Schistosoma mansoni thioredoxin glutathione reductase; Q962Y6; purified TGR, DTNB reduction, TNB absorbance 405 nm; Potency, µM (top dose mostly 114 µM), for inactives: top-dose activity change, negative = inhibition, most hits filed as inhibitors; 360,000 tested, 3% active; AID 485364; note: nearly all actives have a fitted effect of over 60% in size
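TGR 20 nM + NADPH 100 uM (dispensed conc.), cpd preinc 15 min RT; start with NADPH (500 uM addition) then DTNB (15 mM addition). Kinetic TNB absorbance, 405 nm filter. Four-parameter Hill fit across titration.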
RE007 growth inh = less growth of the S. pombe RE007 Vpr strain; S. pombe RE007 Vpr strain, BacTiter-Glo ATP luminescence, 24 h; Potency, µM (doses to about 92.2 µM), inactives show top-dose activity change, negative = less growth, usual class: inhibitors; 360,000 tested, 0.21% active; AID 651644; active = well fitted falling curve with a large enough effect; inconclusive = small, poorly fitted or top-dose-only effect; inactive = no such curve, though single readings can be large or run the other way; note: nearly all actives have a fitted effect of over 50% in size
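Fission yeast RE007 carrying one integrated HIV-1 vpr copy, seeded at OD 0.01 in PMG+AL medium with 23 nL pinned compound. Grown 24 h at 30 degrees; viability read by BacTiter-Glo luminescence after 5 min.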
FMDV antiviral = blocks foot and mouth disease virus; FMDV antiviral cell-based qHTS; Potency, µM (series often up to 57.9 µM), for the others: top-dose activity change, negative = inhibition, most hits filed as inhibitors; 410,000 tested, 1.2% active; calls by dose curve; tested in HEK293T cells; note: read-out not given here; nearly all actives have a fitted effect of over 45% in size
HCV inh = blocks hepatitis C virus. Huh7.5.1 HCVcc-Cre infection, luciferase reporter, 44 h. Potency, µM (top dose mostly 41.8 µM), inactives show at the highest dose activity change, negative = inhibition, most hits filed as inhibitors. 340,000 tested, 3.4% active
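Cells (1,000/well) were plated 4 h before compound, then infected with HCVcc-Cre virus (~0.5 moi). After 44 h further culture, infection was read as luciferase luminescence following a 15 min substrate incubation at room temperature.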
Marburg entry inh = Marburg virus entry inhibition; Marburg virus pseudotyped entry inhibition, cell reporter; Potency, µM (series often up to 37.8 µM), without a hit: at the top dose activity change, negative = inhibition, most hits filed as inhibitors; 300,000 tested, 1.8% active; calls by dose curve; tested in HEK293 cells
Lassa entry inh = blocks Lassa virus binding to or entry into cells; Potency, µM (titrated, usually from 37.9 µM), inactives show at the highest dose activity change, negative = inhibition, actives largely listed as inhibitors; 300,000 tested, 1.2% active; Lassa virus pseudotype entry inhibition, cell reporter; AID 540256; calls by dose curve; tested in HEK293 cells; note: nearly all actives have a fitted effect of over 50% in size
Starred values were filed as active, the others as inactive; i = inactive; ? = inconclusive; · = no result shown; ! = not confirmed by another sample; [ ] = remark or other dose. Unless noted, calls come from the whole dose curve; as a rule, active = well fitted curve in the direction sought with a large enough effect; inconclusive = small, poorly fitted or top-dose-only effect, or another doubt; inactive = no such curve, though single readings can be large; an effect the other way counts as inactive or inconclusive. % is set by controls: 0 for no effect and ±100 for the full control effect; potency is the fitted concentration of half-maximal effect.

SMILES	Sm TGR block	RE007 growth inh	FMDV antiviral	HCV inh	Marburg entry inh	Lassa entry inh
COc1ccc(N2CCN(C3CC(=O)N(Cc4ccc(N5CCCC5=O)cc4)C3=O)CC2)cc1 (configuration not stated)	0.0%	-20.5%	?	?	-10.6%	?
CCCc1cc(=O)n2[nH]c(C)c(-c3ccccc3)c2n1	-9.9%	-0.4%	-23.8%	-4.0%	-6.2%	-16.8%
CCN1CCN(C(=O)c2ccc3c(c2)N(Cc2cccc(Cl)c2)C(=O)c2ccccc2S3(=O)=O)CC1	-7.9%	·	-1.3%	·	·	?
COc1ccc(C[C@@H]2CN3C(=NC[C@@H]3C)N2C[C@H](C)NC(=O)c2ccc(C)c(Br)c2)cc1	22.4µM*	-9.0%	-6.2%	-2.7%	·	·
CCc1ccccc1Nc1ncnc2c1nc1n2CCCC1	2.4%	·	12.1%	·	·	4.2%[46.1 µM]
Nc1nc(CCl)nc(Nc2ccccc2)n1	39.8µM*	-9.8%	37.9%	?	·	·
O=C1c2ccccc2-c2n[nH]c(=O)c3ccc(N4CCCCC4)c1c23	-4.2%	-23.5%	?	11.2µM*	-25.9%[46.1 µM]	-27.0%
Cc1ccc(N=Nc2cc(C)ccc2O)c(C)c1	0.0%	5.5%	72.8%	7.2%	·	·
CCCCC(=O)Nc1sc2c(c1-c1nc3ccccc3s1)CCN(C(C)=O)C2	-25.4%	·	·	?	-5.1%	·
COc1ccc([N+](=O)[O-])cc1N(CC(O)CN1CCCCC1)S(=O)(=O)c1ccc(C)cc1 (configuration not stated)	35.5µM*	-23.0%	-3.7%	-19.2%	?	-19.7%
NS(=O)(=O)c1ccc(N/N=C/c2cn(-c3ccccc3)nc2-c2ccccc2)c([N+](=O)[O-])c1	-0.9%	-6.1%	-29.4%	10µM*	·	·
COCCn1c(SCC(=O)c2c[nH]c3ccccc23)nc2cc(C(=O)NCC(C)C)ccc2c1=O	-7.0%	·	2.9%	·	·	?
C/C(=N\Nc1nc(C)cc(-c2ccccc2)n1)c1ccccc1	0.0%	-8.4%	14.2%	15.8µM*	?	?
CCc1ccc(S(=O)(=O)Nc2c(C)n(C)n(-c3ccccc3)c2=O)cc1	6.8%	8.2%	1.3%	-3.6%	-17.4%[46.1 µM]	-23.0%[46.1 µM]
COc1ccc(-c2nnc(SCC(=O)NC3CCCC3)nc2-c2ccc(OC)c(OC)c2)cc1OC	6.8%	·	-3.0%	·	·	?
C/C(=N\Nc1ccc(S(N)(=O)=O)cc1[N+](=O)[O-])c1ccco1	39.8µM*	4.3%	-2.7%	-29.3%	-3.3%	-9.3%
Cc1ccc2nc(SCC3CCCCO3)[nH]c2c1 (configuration not stated)	14.8%	i	?	-2.3%	2.82µM*	?
Cc1nn(S(=O)(=O)c2ccc(C(C)(C)C)cc2)c(C)c1S(=O)(=O)N1CCCCCC1	3.2%	·	-0.1%	·	·	9.1%[46.1 µM]
O=C(CN1C(=O)CC(c2ccco2)Sc2ccccc21)Nc1ccc2c(c1)OCCO2 (configuration not stated)	?	9.3%	·	11.2µM*	0.7%	1.7%
Cn1c(N2CCOCC2)nc2c1c(=O)n(Cc1ccc(Cl)c(Cl)c1)c(=O)n2C	-0.6%	2.3%	-28.9%	5.3%	-12.3%	-0.2%
Cc1ccc(C(=O)N2CCOc3ccc(CN4CCN(Cc5ccccn5)CC4)cc3C2)cc1	·	·	6.5%	·	·	·
O=c1c(C=NCCN2CCNCC2)c(O)n(C2CCCCC2)c(=O)n1C1CCCCC1	-6.2%	-8.1%	-17.4%	?	20.6µM*	17.4%[14.3 µM]
COc1ccc(C2c3ccc4ccccc4c3Oc3ncn(CCN4CCOCC4)c(=N)c32)cc1 (configuration not stated)	0.4%	23.5%	?	?	?	9.8%
COc1ccc(C2c3c(ncn(Cc4ccco4)c3=N)Oc3ccc4ccccc4c32)cc1 (configuration not stated)	-2.4%	-7.7%	-7.2%	?	?	?
COc1ccc(NC(=O)/C=C/c2ccco2)cn1	8.91µM*	2.4%	31.5%	-20.3%	-29.4%[46.1 µM]	-22.4%
SMILES	Sm TGR block	RE007 growth inh	FMDV antiviral	HCV inh	Marburg entry inh	Lassa entry inh
COc1ccc(CCNC(=O)c2ccc(CN3CCC(Cc4ccccc4)CC3)cc2)cc1	-6.7%	-4.1%	0.0%	?	19.2%	16.1%
C#CCN(C[C@@H]1[C@@H](OC(=O)NCc2ccccc2)[C@@H](OC(=O)NCc2ccccc2)Cn2c(=O)n(CCCCCC)c(=O)n21)S(=O)(=O)c1ccc(C)cc1	·	-1.4%	-11.4%	·	·	·
CCCCS(=O)(=O)c1oc(-c2ccc(F)cc2)nc1S(=O)(=O)c1ccc(C)cc1	3.16µM*	·	28.2µM*	·	10µM*	?
Cc1ccc(NCC(=O)N/N=C/c2cccc(Oc3ccccc3)c2)cc1	5.9%	2.7%	?	?	4.2%	2.31µM*
Cc1cc(C)c2nc(NC(=O)c3ccc(S(=O)(=O)N4CCCC4)cc3)sc2c1	0.7%	·	-18.2%	·	·	-4.8%[46.1 µM]
Cc1c(Cl)cccc1NC(=S)NC1CCN(Cc2ccccc2)CC1	-9.5%	14.3%	0.0%	?	16.4µM*	?
O=C(CN1C(=O)CC(c2ccco2)Sc2ccccc21)NCC1CCCO1 (configuration not stated)	12.6µM*	-15.3%	6.8%	15.8%	?	0.0%
CSc1ncc(/C=C2/C(=O)NC(=O)N(c3ccc(C)cc3)C2=O)cn1	2.51µM*	1.7%	-10.1%	18.8%	-7.7%[46.1 µM]	?
O=C(CSc1nc2nn(-c3ccccc3)c(=O)c-2c2n1CCCCC2)c1ccc(OC(F)F)cc1	·	-0.1%	-16.1%	7.94µM*	·	·
Cc1ccccc1-n1nc(C)c2cc(C(=O)N3CCN(S(=O)(=O)c4ccc(F)cc4)CC3)sc21	3.8%	-5.1%	?	?	20.6µM*!	?
O=C(c1cn(C2CCCN(Cc3cc(Cl)ccc3O)C2)nn1)N1CCCCC1 (configuration not stated)	·	·	-13.8%	·	·	·
Cc1ccccc1NC(=O)c1ccc([N+](=O)[O-])o1	-35.9%	-28.8%	-29.5%	?	?	-17.5%
COc1ccc(NC(=O)CN2c3cccc4cccc(c34)S2(=O)=O)c(OC)c1	-4.4%	-5.1%	0.7%	?	-14.0%	-14.8%
COc1cccc(-c2nc3cc(SC)ccc3cc2CN(C(=O)c2csc(C)n2)C2CC2)c1	·	·	28.2µM*	·	·	·
O=C(CSc1ccc(-c2ccco2)nn1)NC1CCCCC1	8.91µM*	0.2%	1.1%	-5.4%	2.8%[46.1 µM]	-0.2%
CC(=O)n1nc(-c2cccnc2)nc1NCc1ccc(F)cc1	10.0%	·	4.2%	·	3.5%[46.1 µM]	14.0%[46.1 µM]
CCN(CC)c1ccc(NC(=O)c2ccc(=O)[nH]c2)cc1S(=O)(=O)Nc1ccccc1OC	0.4%	-27.7%	19.6%	22.4µM*	?	-29.3%[46.1 µM]
